From PubChem BioAssay AID1159580 (chemical genetic matrix, 2015)
Values joined by “and” are separate entries in the source; they are usually repeats but may differ in a detail not shown here. Identical values can stand only once. In all, about 5,500 compounds went through this assay and about 2,000 (36%) were called active. Not shown: some 18% with an inconclusive outcome. Rule as the data show it: active = normalized growth mostly below about 0.91 (no sharp cut-off); inconclusive = no clear call, values can overlap the other calls; inactive = mostly above about 0.92. This is one part of the list.

Assay: chemical genetic growth profiling, strain panel (AID 1159580);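 also: tested at 20 µM; growth read once vehicle control cultures reached saturation at 30 °C; 1 = growth at the plate median or of vehicle wells; lower values mean less growth of the strain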
Conditions: S. cerevisiae deletion strains, growth OD

Measured: normalized growth

O=C(O)c1cc(=O)c2c(OCC(O)COc3cccc4oc(C(=O)O)cc(=O)c34)cccc2o1
inactive: locus YAL013W, strain DEP1, active compounds read low 1.01 | locus YAL021C, strain ccr4, active compounds read low 0.964 | locus YAL026C, strain drs2, active compounds read low 1.01 | locus YAL030W, strain snc1, active compounds read low 0.996 | locus YBL061C, strain skt5, active compounds read low 0.977 | locus YBR009C, strain hhf1, active compounds read low 0.994 | locus YBR021W, strain FUR4, active compounds read low 1.01 | locus YBR023C, strain chs3, active compounds read low 0.992 | locus YBR171W, strain sec66, active compounds read low 0.96 | locus YBR229C, strain ROT2, active compounds read low 1.01 | locus YBR231C, strain swc5, active compounds read low 0.963 | locus YBR279W, strain paf1, active compounds read low 0.995 | locus YCL011C, strain gbp2, active compounds read low 1 | locus YCL016C, strain dcc1, active compounds read low 1.02 | locus YCL029C, strain bik1, active compounds read low 1.02 | locus YCL061C, strain MRC1, active compounds read low 0.983 | locus YCL069W, strain vba3, active compounds read low 0.977 | locus YCR088W, strain abp1, active compounds read low 0.974 | locus YDL005C, strain med2, active compounds read low 0.974 | locus YDL035C, strain GPR1, active compounds read low 1.01 | locus YDL040C, strain nat1, active compounds read low 0.964 | locus YDL074C, strain BRE1, active compounds read low 1.01 | locus YDL101C, strain DUN1, active compounds read low 1.01 | locus YDL185W, strain tfp1, active compounds read low 1.03 | locus YDL192W, strain arf1, active compounds read low 1.02 | locus YDR001C, strain nth1, active compounds read low 0.971 | locus YDR069C, strain doa4, active compounds read low 0.971 | locus YDR101C, strain arx1, active compounds read low 1.03 | locus YDR137W, strain rgp1, active compounds read low 0.973 | locus YDR159W, strain sac3, active compounds read low 0.926 | locus YDR162C, strain NBP2, active compounds read low 1.01 | locus YDR195W, strain ref2 0.896 | locus YDR297W, strain sur2, active compounds read low 0.987 | locus YDR318W, strain mcm21, active compounds read low 1.02 | locus YDR334W, strain swr1, active compounds read low 0.969 | locus YDR335W, strain msn5, active compounds read low 0.967 | locus YDR388W, active compounds read low 1.02 | locus YDR392W, strain spt3, active compounds read low 1.03 | locus YDR502C, strain sam2, active compounds read low 1 | locus YEL003W, strain gim4, active compounds read low 0.955 | locus YEL037C, strain rad23, active compounds read low 0.955 | locus YEL061C, strain CIN8 (second series), active compounds read low 0.964 | locus YEL061C, strain CIN8, active compounds read low 1.01 | locus YER015W, strain faa2, active compounds read low 0.99 | locus YER016W, strain bim1, active compounds read low 0.996 | locus YER110C, active compounds read low 1.03 | locus YER111C, strain swi4, active compounds read low 0.972 | locus YER155C, strain BEM2 (second series), active compounds read low 0.935 | locus YER155C, strain BEM2, active compounds read low 1.01 | locus YER167W, strain BCK2, active compounds read low 1.01 | locus YFR010W, strain ubp6, active compounds read low 0.969 | locus YGL078C, strain dbp3, active compounds read low 1.01 | locus YGL086W, strain mad1, active compounds read low 1 | locus YGL167C, strain pmr1, active compounds read low 0.96 | locus YGL173C, strain kem1, active compounds read low 0.959 | locus YGL227W, strain vid30, active compounds read low 0.977 | locus YGL240W, strain doc1, active compounds read low 0.959 | locus YGL248W, strain PDE1, active compounds read low 1.01 | locus YGL253W, strain hxk2, active compounds read low 0.983 | locus YGR135W, strain pre9, active compounds read low 1.02 | locus YGR229C, strain SMI1, active compounds read low 1.02 | locus YGR252W, strain gcn5, active compounds read low 1.03 | locus YHR013C, strain ard1, active compounds read low 0.979 | locus YHR027C, strain rpn1, active compounds read low 0.989 | locus YHR030C, strain SLT2, active compounds read low 1.01 and 1 | locus YHR079C, strain IRE1 (second series), active compounds read low 1.03 | locus YHR079C, strain IRE1, active compounds read low 1 | locus YHR094C, strain hxt1, active compounds read low 1.02 | locus YHR129C, strain ARP1, active compounds read low 1.01 | locus YHR142W, strain chs7, active compounds read low 0.966 | locus YHR200W, strain rpn10, active compounds read low 1.02 | locus YIL066C, strain RNR3, active compounds read low 1.01 | locus YIL073C, strain SPO22, active compounds read low 1.06 | locus YIL125W, strain kgd1, active compounds read low 1.02 | locus YIR030C, strain dcg1, active compounds read low 1.03 | locus YJL092W, strain hpr5, active compounds read low 0.978 | locus YJL095W, strain BCK1 (second series), active compounds read low 0.974 | locus YJL095W, strain BCK1, active compounds read low 1.02 and 0.989 | locus YJL115W, strain asf1, active compounds read low 0.967 | locus YJL129C, strain trk1, active compounds read low 0.931 | locus YJL134W, strain LCB3, active compounds read low 1.01 | locus YJL154C, strain vps35, active compounds read low 0.962 | locus YJL164C, strain tpk1, active compounds read low 1 | locus YJL166W, strain qcr8, active compounds read low 0.953 | locus YJL168C, strain set2, active compounds read low 1.02 | locus YJL187C, strain SWE1 (second series), active compounds read low 1.02 | locus YJR043C, strain POL32, active compounds read low 0.998 | locus YJR066W, strain TOR1, active compounds read low 0.992 | locus YJR075W, strain HOC1, active compounds read low 1.01
